Drawing on PubChem BioAssay (EPA / NIEHS), this text covers outcome and AC50 for 20 compounds.

Active and inactive are the calls of the source. How the source made its calls: active means hit-call score of the fitted dose curve at least 0.9, where 1 is the maximum; inactive means score below 0.9.

Assay [1] in a line: BSK_hDFCGF_SRB: Viability Assessment in the BioMAP Diversity Plus: hDFCGF Assay (AID 2283061).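 Further: cells exposed to compound for 24 h before the read.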 Particulars: primary human foreskin fibroblasts. Summed up:
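Human foreskin primary fibroblasts were treated with compound and assessed 24 h after dosing. Total protein was measured by sulforhodamine B staining (0.1% SRB after 10% TCA fixation, 560 nm read) as a cytotoxicity marker, with bidirectional fitting against DMSO baseline.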

Read-out in assay [2]: TIMP metallopeptidase inhibitor 1 (TIMP1), TIMP1 (gene 7076)
Description: BSK_hDFCGF_TIMP1: BioMAP Diversity Plus: hDFCGF Assay for TIMP metallopeptidase inhibitor 1 (TIMP1) Biomarker Activity (AID 2283062). The settings on record: primary human foreskin fibroblasts; actives raise or lower the signal. The procedure, abridged: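 Primary human foreskin fibroblasts in the hDFCGF system were dosed with compound for 24 h, then TIMP-1 was measured by ELISA. Activity was fitted bidirectionally relative to DMSO control; parallel SRB staining assessed cytotoxicity.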

Read-out in assay [3]: Monokine induced gamma interferon (MIG), CXCL9 (gene 4283)
The assay is described as follows: BSK_hDFCGF_MIG: BioMAP Diversity Plus: hDFCGF Assay for Monokine induced gamma interferon (MIG) Biomarker Activity (AID 2283063). Particulars: primary human foreskin fibroblasts; actives raise or lower the signal. The procedure, abridged: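 ELISA read-out of MIG from primary human dermal fibroblasts 24 h post-dosing. Gain or loss of signal fitted bidirectionally, DMSO as baseline.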

Read-out in assay [4]: Matrix Metallopeptidase 1 (MMP1), MMP1 (gene 4312)
The assay is described as follows: BSK_hDFCGF_MMP1: BioMAP Diversity Plus: hDFCGF Assay for Matrix Metallopeptidase 1 (MMP1) Biomarker Activity (AID 2283064). Particulars: primary human foreskin fibroblasts; actives raise or lower the signal. Summed up: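 ELISA read-out of MMP1 from human foreskin fibroblasts (primary skin cells), 24 h post-dose. Gain or loss of signal was fitted bidirectionally versus DMSO negative control; cytotoxicity was checked by SRB in parallel cultures.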

Read-out in assay [5]: Vascular cell adhesion molecule 1 (VCAM1), VCAM1 (gene 7412)
Description: BSK_hDFCGF_VCAM1: BioMAP Diversity Plus: hDFCGF Assay for Vascular cell adhesion molecule 1 (VCAM1) Biomarker Activity (AID 2283065).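 On AC50: VCAM-1 protein level quantified by ELISA after 24 h chemical exposure.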 The settings on record: primary human foreskin fibroblasts; actives raise or lower the signal. Summed up:
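Primary human foreskin fibroblasts (hDFCGF system) were dosed with chemical and VCAM-1 was measured by ELISA 24 h later. Bidirectional curve fitting used DMSO as negative control and activity baseline.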

Read-out in assay [6]: Plasminogen activator inhibitor-1 (PAI1), SERPINE1 (gene 5054)
The assay is described as follows: BSK_hDFCGF_PAI1: BioMAP Diversity Plus: hDFCGF Assay for Plasminogen activator inhibitor-1 (PAI1) Biomarker Activity (AID 2283066). The settings on record: primary human foreskin fibroblasts; actives raise or lower the signal. The procedure, abridged: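 PAI-1 levels in human dermal foreskin fibroblasts were quantified by ELISA 24 h after dosing, with gain or loss analysed against DMSO. Overt cytotoxicity was checked by sulforhodamine B total-protein staining in parallel cultures.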

Read-out in assay [7]: Intercellular Adhesion Molecule 1 (ICAM1), ICAM1 (gene 3383)
Description: BSK_KF3CT_ICAM1: BioMAP Diversity Plus: KF3CT Assay for Intercellular Adhesion Molecule 1 (ICAM1) Biomarker Activity (AID 2283067). The settings on record: primary human keratinocytes with fibroblasts; actives raise or lower the signal. The procedure, abridged: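 Human keratinocyte plus foreskin fibroblast primary co-culture was exposed to chemical for 24 h. ICAM-1 was then quantified by ELISA, and the data were fit bidirectionally against DMSO as the negative control and baseline.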

Read-out in assay [8]: Interferon-gamma inducible Protein 10 (IP10), CXCL10 (gene 3627)
The assay is described as follows: BSK_KF3CT_IP10: BioMAP Diversity Plus: KF3CT Assay for Interferon-gamma inducible Protein 10 (IP10) Biomarker Activity (AID 2283068). The settings on record: primary human keratinocytes with fibroblasts; actives raise or lower the signal. Summed up: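 In a primary skin co-culture of keratinocytes and fibroblasts, IP-10 is quantified by ELISA at 24 h after dosing. SRB staining of parallel wells monitors overt toxicity. Curves are fitted both directions against DMSO.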

Assay [9] can be described thus: BSK_KF3CT_SRB: Viability Assessment in the BioMAP Diversity Plus: KF3CT Assay (AID 2283069).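 Further: fitted for both signal gain and loss against DMSO baseline.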 The settings on record: primary human keratinocytes with fibroblasts. Summed up: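 SRB read-out at 560 nm (0.1% stain, TCA-fixed cells) gauges overt cytotoxicity in a human skin keratinocyte–fibroblast co-culture 24 h post-dosing. Signal change was fitted bidirectionally relative to DMSO control.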

As for `Nc1c(Cl)c(F)nc(OCC(=O)O)c1Cl`, the result in assay [1], in [2], in assay [3], in [4], in assay [5] and in assay [6] was inactive. The result in [7], in assay [8] and in assay [9] was inactive.
Regarding `N#Cc1c[nH]cc1-c1cccc2c1OC(F)(F)O2`, the AC50 (as a rule, the concentration giving half of the maximal activity seen) in assay [1] was 5.56 µM (active); in [4], 5.28 µM (active); in [5], 5.39 µM (active). Moreover, the result in assay [2], in [3], in assay [6], in assay [7] and in assay [9] was inactive.
`COP(=S)(OC)Oc1ccc([N+](=O)[O-])c(C)c1`: the outcome in assay [1], in [2], in assay [3], in assay [4], in assay [6] and in [7] was inactive. Besides, in assay [9], the outcome was inactive. In assay [5], the AC50 was 9.37 µM (active).
For the compound `CCNC(=O)NC(=O)C(C#N)=NOC`, the result in assay [1], in [2], in assay [3], in assay [4], in assay [5] and in assay [6] was inactive. Also, the outcome in [7], in assay [8] and in assay [9] was inactive.
For the compound `O=c1n(Cl)c(=O)n(Cl)c(=O)n1Cl`, the result in assay [1], in assay [2], in assay [3], in assay [4], in assay [5] and in assay [6] was inactive. The outcome in assay [7], in assay [8] and in assay [9] was inactive.
Turning to `COCc1cnc(C2=NC(C)(C(C)C)C(=O)N2)c(C(=O)O)c1` (stereo not drawn), the outcome in assay [1], in [2], in [3], in assay [4], in [5] and in [6] was inactive. For the same compound, the outcome in [7] and in [9] was inactive.
Take `CCN(CC)C(=O)C(C)Oc1cccc2ccccc12` (stereo not drawn): the result in assay [1], in assay [2], in assay [3], in assay [4], in assay [6] and in [7] was inactive. In assay [9], the outcome was inactive.
For `CCOc1nc(F)cc2nc(S(=O)(=O)Nc3c(Cl)cccc3Cl)nn12`, the result in assay [1], in [2], in assay [3], in assay [4], in assay [5] and in [6] was inactive. The result in assay [7] and in [9] was inactive.
As to `CNC(=O)Oc1cccc2ccccc12`, the outcome in assay [1], in [3], in [6], in [7], in assay [8] and in assay [9] was inactive. In addition, the AC50 in assay [4] is 3.91 µM (active); in [5], 20 µM (active).
`COP(=O)(OC)O/C(C)=C/C(=O)N(C)C`: the outcome in assay [1], in assay [2], in [3], in assay [4], in assay [5] and in assay [6] was inactive. Also, the outcome in assay [7] and in [9] was inactive.
`CS(=O)(=O)c1ccc(C(=O)C2C(=O)CCCC2=O)c([N+](=O)[O-])c1`: the result in assay [1], in [2], in assay [3], in [4], in [5] and in assay [6] was inactive. Further, the result in assay [7] and in assay [9] was inactive.
As for `COc1cc(Cl)c(OC)cc1Cl`, the outcome in assay [1], in assay [2], in assay [3], in [4], in [5] and in [6] was inactive. The outcome in assay [7] and in assay [9] was inactive.
Turning to `Cc1nc(N(C)C)nc(OC(=O)N(C)C)c1C`, the AC50 in [1] was 29.8 µM (active). Besides, the outcome in [2], in assay [3], in [4], in [5], in assay [6] and in assay [7] was inactive. In assay [9], the result was inactive.
In the case of `CC1(C)CON(Cc2ccccc2Cl)C1=O`, the outcome in assay [1], in assay [3], in assay [5], in assay [6], in [7] and in assay [9] was inactive. Also, in [4], the AC50 is 20 µM (active).
With `CCSC(=O)N1CCCCCC1`, the result in assay [1], in assay [2], in assay [3], in [4], in assay [5] and in [6] was inactive. The outcome in assay [7] and in assay [9] was inactive.
Take `CN/C(=N\[N+](=O)[O-])NCc1cnc(Cl)s1`: the result in assay [1], in assay [2], in assay [3], in assay [4], in assay [5] and in [6] was inactive. Besides, the result in assay [7] and in assay [9] was inactive.
With `CC(C)=CC1C(C(=O)OCc2coc(Cc3ccccc3)c2)C1(C)C` (stereo not drawn), the result in assay [1], in assay [2], in [3], in assay [4], in assay [5] and in assay [6] was inactive. Besides, the outcome in assay [7], in assay [8] and in assay [9] was inactive.
For `Clc1nc(Cl)nc(Nc2ccccc2Cl)n1`, the AC50 was 31.7 µM (active) in assay [1], 29.1 µM (active) in [3], 36.1 µM (active) in assay [5] and 27.2 µM (active) in assay [6]. Further, the result in assay [2], in [4], in assay [7] and in [9] was inactive.
Consider `COC(=O)c1c(C(F)F)nc(C(F)(F)F)c(C2=NCCS2)c1CC(C)C`, for which the result in assay [1], in assay [2], in assay [3], in [4], in assay [5] and in assay [6] was inactive. For the same compound, the outcome in [7] and in assay [9] was inactive. For the same compound, the AC50 in assay [8] was 21.8 µM (active).
Consider `Cc1cc(C)nc(Nc2ccccc2)n1`, for which the result in [1], in [2], in assay [3], in assay [4], in assay [5] and in assay [6] was inactive. The result in [7] and in [9] was inactive.
